According to PubChem BioAssay AID652039 (The Scripps Research Institute Molecular Screening Center, 2013):
Out of some 370,000 compounds screened, about 3,300 (0.89%) were called active.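 How the source made its calls: active means activation above the mean of all tested compounds plus 3 SD, computed per campaign excluding outliers beyond control limits (cut at about 13% in these data); inactive means the rest.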 Shown is part of a subset that was picked to be rich in actives.

Target: Kallikrein-7 (Homo sapiens) (UniProt P49862)
Test: activation of human kallikrein-7 proenzyme – biochemical, fluorescence intensity, primary screen (AID 652039)
Details: purified proKLK7, EDANS-DABCYL substrate fluorescence; at 7 µM; hits give high values; 100% is mature enzyme control, 0% vehicle

Sequence of Kallikrein-7 (Homo sapiens) (P49862 whole entry, looked up): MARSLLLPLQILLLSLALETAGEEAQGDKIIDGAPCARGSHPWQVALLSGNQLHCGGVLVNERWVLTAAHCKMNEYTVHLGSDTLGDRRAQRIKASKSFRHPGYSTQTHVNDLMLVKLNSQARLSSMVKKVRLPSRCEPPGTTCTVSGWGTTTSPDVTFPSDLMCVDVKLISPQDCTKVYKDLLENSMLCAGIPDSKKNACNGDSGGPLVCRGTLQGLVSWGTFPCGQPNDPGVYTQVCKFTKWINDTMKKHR

| Compound | activation |
| --- | --- |
| COc1ccc(Cn2ccc3ccc(-c4ccc5ccn(Cc6ccccc6C)c5c4)cc32)cc1 | -0.6% (inactive) |
| CCOc1ccc2[nH]c(=O)c(CN(Cc3nnnn3CCc3ccccc3)CC3CCCO3)cc2c1 (stereo not given) | -0.26% (inactive) |
| CCOCc1nnc(NC(=O)CCS(=O)(=O)Cc2ccccc2)s1 | 0.26% (inactive) |
| CN(C(N)=NC(=O)/C=C/c1ccccc1)C(C#Cc1ccccc1)Cc1ccccc1 (stereo not given) | -0.15% (inactive) |
| CN(C)Cc1c(O)ccc2c(=O)c(-c3ccccc3Cl)coc12 | 40.3% (active) |
| Cc1nc2ccc(N)nc2nc1C | 55.8% (active) |
| Cc1cccc(C)c1NC(=O)C(c1cccc(F)c1)N1CCN(C)CC1 (stereo not given) | -0.04% (inactive) |
| Cc1ccc(NC(=S)NNC(=O)CSc2nnc(SCc3ccccc3Cl)s2)cc1 | 0.76% (inactive) |
| Cc1ccc(-n2c(=O)c(C#N)cc3c(=O)n4ccccc4nc32)cc1C | 2.54% (inactive) |
| COc1ccc2c3c(c(=O)oc2c1OCC(=O)C(C)(C)C)CCCC3 | 2.75% (inactive) |
| CC1C(=O)C(C)C(c2ccc(O)cc2)NC1c1ccc(O)cc1 (stereo not given) | 0.15% (inactive) |
| O=C(CN1CCC(NC(=O)NCc2ccccc2)CC1)Nc1ccc2c(c1)OCCO2 | 0.32% (inactive) |
| Cc1nc(N=C(N)N)nc2c(C)cccc12 | -0.57% (inactive) |
| COc1cccc2sc3cc(NCC[C@@H]4CCCN4C)ccc3c(=O)c12 | 41.5% (active) |
| CC(CCN1CCC(C(O)(c2ccccc2)c2ccccc2)CC1)Oc1ccc(Cl)cc1 (stereo not given) | -0.05% (inactive) |
| COC(=O)c1ccc(C(=O)OC)c(NC(=S)N2CCCCC2)c1 | -1.87% (inactive) |
| CC(C)(C)c1ccc(CSc2nnc(-c3cccs3)o2)cc1 | -0.23% (inactive) |
| CCOc1ccc(-n2c(SCC(=O)Nc3cc(C)c(NC(=O)c4ccccc4)cc3OC)nnc2-c2cccs2)cc1 | 13.4% (active) |
| COC1=C[C@H](C(=O)NCCNC(C)=O)[C@H](C)[C@@H](c2ccccc2)CC1=O | 0.74% (inactive) |
| CN(c1ccc2nc3ccccc3c(=O)n2n1)C1CCCCC1 | 0.7% (inactive) |
| Cc1cc(=O)oc2c3c(cc(OCC(=O)NCC(O)c4ccccc4)c12)OC(C)(C)CC3 (stereo not given) | -10.6% (inactive) |
| CCOC(=O)[C@@]12CN(C(=O)OC(C)(C)C)CC=C1N(Cc1ccc(OC)cc1)C(=O)[C@H]2CC(=O)NCc1ccc(OC)c(OC)c1 | 0.61% (inactive) |
| O=c1oc2c(CN3CCCCC3)c(O)ccc2c2c1CCCCC2 | 68.2% (active) |
| COc1cccc(NC(=O)COc2cc(C)cc3oc(=O)cc(C)c23)c1 | -0.24% (inactive) |
| CCCC[C@H]1C2CC(OC(=O)NCc3ccccc3)C(C2)[C@H]2CCCCN21 (stereo not given in full) | 0.07% (inactive) |
| COc1ccc(N2CCN(CCNS(=O)(=O)c3ccc(Cl)s3)CC2)cc1 | -0.36% (inactive) |
| CCCc1cc(=O)oc2c(C)c(OCC(=O)N3CCC(C(=O)O)CC3)ccc12 | 0.06% (inactive) |
| O=C(CSc1nnc(COc2ccccc2)n1Cc1ccco1)c1ccc2ccccc2c1 | 0.09% (inactive) |

| Compound | activation |
| --- | --- |
| CC(=O)Nc1ccc(NC(=O)c2ccc3c(c2)C(=O)N(c2ccccc2C)C3=O)cc1 | -0.23% (inactive) |
| CN1C(C(=O)NCc2ccco2)CC2Cn3c(nc4ccccc43)C21 (stereo not given) | 0.06% (inactive) |
| CCC(=O)Nc1c(S(=O)(=O)c2ccccc2)c2nc3ccccc3nc2n1Cc1ccccc1 | -55% (inactive) |
| COc1ccc(CCNC(=O)C(=O)Nc2ccc3nc4n(c(=O)c3c2)CCCCC4)cc1OC | 0.82% (inactive) |
| CCc1cc(=O)oc2cc(C)cc(OCC(=O)N3CCC[C@@H]3C(=O)O)c12 | 2.84% (inactive) |
| CCCc1cc(=O)oc2c(C)c(OC(C)C(=O)NCC(O)c3ccccc3)ccc12 (stereo not given) | -0.01% (inactive) |
| CCC(c1nnnn1Cc1ccco1)N(CCc1ccccc1)Cc1cc2ccc(OC)cc2[nH]c1=O (stereo not given) | 21.6% (active) |
| CC(C)Oc1cc(F)ccc1-c1cc(C(=O)Nc2cccc(Cl)c2)[nH]n1 | -0.65% (inactive) |
| CC(=O)Oc1ccc2c(C)c(CC(C)O)c(=O)oc2c1 (stereo not given) | 57.1% (active) |
| Cc1csc(OCC(=O)Nc2ccc(C)c(C)c2)n1 | 0.44% (inactive) |
| COCC(=O)Nc1nnc(COc2ccccc2)s1 | 20.2% (active) |
| O=C1OCCN1C(=O)[C@H]1[C@H](c2ccccc2)C(c2ccc(F)cc2)=NN1c1ccccc1 | -23.2% (inactive) |
| Cc1cc2nc(C(F)(F)F)cc(-c3cccs3)n2n1 | -1.33% (inactive) |
| Cc1cccc(NC(=O)/C=C/c2ccc3c(c2)OCO3)n1 | 6.43% (inactive) |
| CCCCNC(=O)CCn1c(=O)c2ccccc2n(Cc2cc(C)ccc2C)c1=O | -0.3% (inactive) |
| COC(=O)[C@H](C(C)C)N(CCc1cn(Cc2ccccc2)nn1)S(=O)(=O)c1ccc(F)cc1Br | 0.93% (inactive) |
| CNC(=O)COC(=O)c1cc(-c2ccc(OC)cc2)nc2ccccc12 | 113% (active) |
| CCc1c(C)c2ccc(OC3CCCCC3=O)cc2oc1=O (stereo not given) | 1.85% (inactive) |
| O=C(NCCc1c[nH]c2ccccc12)OCc1cn(-c2c(F)cccc2F)nn1 | 0.33% (inactive) |
| CC(=O)c1cc(-c2ccc3ccccc3c2)c(=O)n2c1CCC2 | 0.82% (inactive) |
| CCn1c(=N)c(C(=O)NCCCOC)cc2c(=O)n3cccc(C)c3nc21 | 62.3% (active) |
| C=CCN1C(=O)[C@H](CC(=O)NCCCN2CCCC2=O)[C@@]2(C(=O)OCC)CCCC=C12 | -0.44% (inactive) |
| N#CC1=C(N)Oc2c(sc3ccccc23)C1c1ccco1 (stereo not given) | 15% (active) |
| COc1cc(Cn2c3ccc(NC(=O)CC(C)c4ccccc4)cc3c(=O)n2C)ccc1F (stereo not given) | 2.56% (inactive) |
| Nc1c(-c2ccc(F)cc2)cnc2ncnn12 | 0.09% (inactive) |
| CCN(CC)C(=O)CC[C@@H]1CC[C@]2(CCCN(S(=O)(=O)C3CCCCC3)C2)O1 | -0.08% (inactive) |
| COC(=O)C12C=C3CC(c4ccccc4)=C3C(=O)N1Cc1[nH]c3ccccc3c1C2 (stereo not given) | -0.28% (inactive) |
